PubChem BioAssay AID1159580 (chemical genetic matrix, 2015)
Out of some 5,500 compounds screened, about 2,000 (36%) were called active. Inconclusive results (about 18%) are left out. Cut-off read from the data, not from the text of the source: active = normalized growth mostly below about 0.91 (no sharp cut-off); inconclusive = no clear call, values can overlap the other calls; inactive = mostly above about 0.92. This is one part of the list.

Experiment: chemical genetic growth profiling, strain panel (AID 1159580);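 note: tested at 20 µM; growth read once vehicle control cultures reached saturation at 30 °C; 1 = growth at the plate median or of vehicle wells; lower values mean less growth of the strain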
Settings: growth OD

Measured: normalized growth

C=Cc1c2[nH]c(c1C)C=c1[nH]c(c(C)c1C=C)=CC1N=C(C=c3[nH]c(c(C)c3CCC(=O)O)=C2)C(CCC(=O)O)=C1C (configuration not stated)
inactive: S. cerevisiae deletion strains, locus YJR075W, strain HOC1, hits give low values 0.947 | S. cerevisiae deletion strains, locus YKL068W, hits give low values 1.06 | S. cerevisiae deletion strains, locus YKL160W, strain elf1, hits give low values 0.963 | S. cerevisiae deletion strains, locus YKL190W, strain CNB1, hits give low values 0.99 | S. cerevisiae deletion strains, locus YKR001C, strain vps1, hits give low values 0.953 | S. cerevisiae deletion strains, locus YKR026C, strain gcn3, hits give low values 1.06 | S. cerevisiae deletion strains, locus YKR091W, strain srl3, hits give low values 1 | S. cerevisiae deletion strains, locus YLL001W, strain dnm1, hits give low values 1.02 | S. cerevisiae deletion strains, locus YLL026W, hits give low values 1.02 | S. cerevisiae deletion strains, locus YLL041C, strain sdh2, hits give low values 1.02 | S. cerevisiae deletion strains, locus YLR027C, strain aat2, hits give low values 1 | S. cerevisiae deletion strains, locus YLR039C, strain RIC1, hits give low values 0.996 | S. cerevisiae deletion strains, locus YLR058C, strain SHM2, hits give low values 0.976 | S. cerevisiae deletion strains, locus YLR102C, strain apc9, hits give low values 0.992 | S. cerevisiae deletion strains, locus YLR113W, strain HOG1, hits give low values 1.05 | S. cerevisiae deletion strains, locus YLR221C, strain rsa3, hits give low values 0.975 | S. cerevisiae deletion strains, locus YLR258W, strain gsy2, hits give low values 1.02 | S. cerevisiae deletion strains, locus YLR262C, strain YPT6 (second series), hits give low values 1.07 | S. cerevisiae deletion strains, locus YLR262C, strain YPT6, hits give low values 0.976 | S. cerevisiae deletion strains, locus YLR268W, strain sec22, hits give low values 1.06 | S. cerevisiae deletion strains, locus YLR320W, strain mms22, hits give low values 0.996 | S. cerevisiae deletion strains, locus YLR330W, strain CHS5, hits give low values 0.99 | S. cerevisiae deletion strains, locus YLR342W, strain FKS1 (second series), hits give low values 0.993 | S. cerevisiae deletion strains, locus YLR342W, strain FKS1, hits give low values 1.03 | S. cerevisiae deletion strains, locus YLR357W, strain rsc2, hits give low values 1.05 | S. cerevisiae deletion strains, locus YLR370C, strain arc18, hits give low values 0.999 | S. cerevisiae deletion strains, locus YLR371W, strain rom2, hits give low values 0.949 | S. cerevisiae deletion strains, locus YLR384C, strain iki3, hits give low values 1.04 | S. cerevisiae deletion strains, locus YLR418C, strain cdc73, hits give low values 0.885 | S. cerevisiae deletion strains, locus YML016C, strain PPZ1, hits give low values 0.979 | S. cerevisiae deletion strains, locus YML032C, strain rad52, hits give low values 1.01 | S. cerevisiae deletion strains, locus YML120C, strain ndi1, hits give low values 1.01 | S. cerevisiae deletion strains, locus YML124C, strain tub3, hits give low values 0.987 | S. cerevisiae deletion strains, locus YMR058W, strain fet3, hits give low values 0.912 | S. cerevisiae deletion strains, locus YMR078C, strain ctf18, hits give low values 0.993 | S. cerevisiae deletion strains, locus YMR125W, strain sto1, hits give low values 1.06 | S. cerevisiae deletion strains, locus YMR129W, hits give low values 1.06 | S. cerevisiae deletion strains, locus YMR205C, strain PFK2, hits give low values 1.02 | S. cerevisiae deletion strains, locus YMR223W, strain ubp8, hits give low values 0.972 | S. cerevisiae deletion strains, locus YMR231W, strain pep5, hits give low values 1.02 | S. cerevisiae deletion strains, locus YMR263W, strain SAP30, hits give low values 0.982 | S. cerevisiae deletion strains, locus YMR307W, strain GAS1, hits give low values 0.909 | S. cerevisiae deletion strains, locus YNL067W, strain RPL9B, hits give low values 1 | S. cerevisiae deletion strains, locus YNL128W, strain TEP1, hits give low values 0.975 | S. cerevisiae deletion strains, locus YNL153C, strain GIM3, hits give low values 1 | S. cerevisiae deletion strains, locus YNL183C, strain NPR1, hits give low values 1.01 | S. cerevisiae deletion strains, locus YNL209W, strain ssb2, hits give low values 1.02 | S. cerevisiae deletion strains, locus YNL233W, strain BNI4, hits give low values 1.01 | S. cerevisiae deletion strains, locus YNL248C, strain rpa49, hits give low values 0.987 | S. cerevisiae deletion strains, locus YNL250W, strain rad50, hits give low values 1.02 | S. cerevisiae deletion strains, locus YNL271C, strain bni1, hits give low values 1.02 | S. cerevisiae deletion strains, locus YNL298W, strain CLA4, hits give low values 1 | S. cerevisiae deletion strains, locus YNL307C, strain MCK1, hits give low values 0.966 | S. cerevisiae deletion strains, locus YNL322C, strain KRE1 (second series), hits give low values 1.03 | S. cerevisiae deletion strains, locus YNL322C, strain KRE1, hits give low values 0.989 | S. cerevisiae deletion strains, locus YNR049C, strain mso1, hits give low values 1.01 | S. cerevisiae deletion strains, locus YNR052C, strain pop2, hits give low values 1 | S. cerevisiae deletion strains, locus YOL006C, strain TOP1, hits give low values 0.997 | S. cerevisiae deletion strains, locus YOL012C, strain htz1 0.933 | S. cerevisiae deletion strains, locus YOL147C, strain pex11, hits give low values 0.996 | S. cerevisiae deletion strains, locus YOR001W, strain rrp6, hits give low values 1.03 | S. cerevisiae deletion strains, locus YOR061W, strain CKA2, hits give low values 0.98 | S. cerevisiae deletion strains, locus YOR069W, strain VPS5, hits give low values 0.95 | S. cerevisiae deletion strains, locus YOR070C, strain gyp1, hits give low values 0.98 | S. cerevisiae deletion strains, locus YOR080W, strain dia2, hits give low values 1.01 | S. cerevisiae deletion strains, locus YOR083W, strain WHI5, hits give low values 0.951 | S. cerevisiae deletion strains, locus YOR106W, strain vam3, hits give low values 0.951 | S. cerevisiae deletion strains, locus YOR136W, strain idh2, hits give low values 0.982 | S. cerevisiae deletion strains, locus YOR144C, strain elg1, hits give low values 0.996 | S. cerevisiae deletion strains, locus YOR184W, strain ser1, hits give low values 0.964 | S. cerevisiae deletion strains, locus YOR231W, strain MKK1, hits give low values 1.05 | S. cerevisiae deletion strains, locus YOR265W, strain rbl2, hits give low values 1.01 | S. cerevisiae deletion strains, locus YOR270C, strain vph1, hits give low values 0.874 | S. cerevisiae deletion strains, locus YOR290C, strain snf2, hits give low values 0.997 | S. cerevisiae deletion strains, locus YOR316C, strain cot1, hits give low values 0.99 | S. cerevisiae deletion strains, locus YPL051W, strain arl3, hits give low values 0.949 | S. cerevisiae deletion strains, locus YPL055C, strain LGE1, hits give low values 0.903 | S. cerevisiae deletion strains, locus YPL078C, strain atp4, hits give low values 0.984 | S. cerevisiae deletion strains, locus YPL106C, strain sse1, hits give low values 0.982 | S. cerevisiae deletion strains, locus YPL240C, strain hsp82, hits give low values 0.994 | S. cerevisiae deletion strains, locus YPL241C, strain CIN2, hits give low values 0.994 | S. cerevisiae deletion strains, locus YPL256C, strain CLN2, hits give low values 1.1 | S. cerevisiae deletion strains, locus YPR119W, strain clb2, hits give low values 0.994 | S. cerevisiae deletion strains, locus YPR141C, strain kar3, hits give low values 1.01 | S. cerevisiae deletion strains, locus YPR163C, strain tif3, hits give low values 1 | S. cerevisiae deletion strains, locus YPR167C, strain met16, hits give low values 1 | S. cerevisiae deletion strains, strain wtn01, hits give low values 0.996 | S. cerevisiae strains, strain wild type, hits give low values 0.972
active: S. cerevisiae deletion strains, locus YKL009W, strain mrt4, hits give low values 0.791 | S. cerevisiae deletion strains, locus YKL085W, strain MDH1 (second series), hits give low values 1.19 [resistant] | S. cerevisiae deletion strains, locus YKL085W, strain MDH1, hits give low values 1.19 [resistant] | S. cerevisiae deletion strains, locus YNL071W, strain lat1, hits give low values 0.881
